# Results filed as inconclusive are left out. A call without a number means that no potency is given here. Calls of active or inactive are those of the source. Unless noted, calls follow the shape of the dose curve; as a rule, active = well fitted curve in the direction sought with a large enough effect; inconclusive = small, poorly fitted or top-dose-only effect, or another doubt; inactive = no such curve, though single readings can be large; an effect the other way counts as inactive or inconclusive.
# Key:
# [1] = qHTS for inhibitors of adenylyl cyclases using a fission yeast platform: a pilot screen against the NCATS LOPAC library (AID 1347410)
# Summary of the method: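 S. pombe CHP2027 (AC9-GNAS-PDE4D2) carrying PKA-repressed fbp1-GFP, incubated 18 h at 30C in EMM with LOPAC compounds at up to 57 uM. GFP gain-of-signal read by laser scanning cytometry; DMSO negative control.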
# [2] = Validation qHTS assay for inhibitors of Activation Induced Cytidine Deaminase (AID): UDG Counterscreen signal (AID 1347427)
# Summary of the method: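 Fluorescence at 560 nm excitation, 665 nm emission reports UDG signal after 250 mM NaOH (2x) addition and 30 min. Enzymes (AID 1 uM, UDG 2 U/mL, at 4/3x) preincubated 10 min with compound, then 4 h with 4x 250 nM DJC20/DJC23 substrate at room temperature.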
# [3] = biological target: Single-stranded DNA cytosine deaminase (Homo sapiens) (UniProt Q9GZX7); test: Validation qHTS assay for inhibitors of Activation Induced Cytidine Deaminase (AID): AID signal (AID 1347429); also: potency is read from the fitted curve at half-maximal effect
# Sequence of Single-stranded DNA cytosine deaminase (Homo sapiens) (Q9GZX7 whole entry, looked up): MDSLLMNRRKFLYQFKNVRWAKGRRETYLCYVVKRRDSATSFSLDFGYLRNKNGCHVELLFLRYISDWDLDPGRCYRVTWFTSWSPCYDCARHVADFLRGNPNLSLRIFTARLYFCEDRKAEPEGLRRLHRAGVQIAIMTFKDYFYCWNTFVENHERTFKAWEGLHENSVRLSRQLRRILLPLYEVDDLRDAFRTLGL
# Summary of the method: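 Compounds (up to 114 uM final) are tested against AID plus UDG using DJC20/DJC23 FRET substrate. Reactions incubate 4 hr at room temperature, receive NaOH for 30 min, and are read at Ex 540/Em 590 nm.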
# [4] = Primary qHTS for inhibitors of La Crosse Virus (LACV) - induced cell death in SH-SY5Y cells (AID 1508616); also: potency is read from the fitted curve at half-maximal effect
# Summary of the method: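 Screening measures cell viability in LACV-infected SH-SY5Y cultures. Compound was added before virus (0.01 MOI), and ATP was detected by luminescence 6 days later.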
# [5] = biological target: Calcium and integrin-binding protein 1 (Homo sapiens) (UniProt Q99828); test: Validation qHTS for Identification of Calcium Integrin Binding protein 1 (CIB1) Competitor (AID 1508618)
# Sequence of Calcium and integrin-binding protein 1 (Homo sapiens) (Q99828 whole entry, looked up): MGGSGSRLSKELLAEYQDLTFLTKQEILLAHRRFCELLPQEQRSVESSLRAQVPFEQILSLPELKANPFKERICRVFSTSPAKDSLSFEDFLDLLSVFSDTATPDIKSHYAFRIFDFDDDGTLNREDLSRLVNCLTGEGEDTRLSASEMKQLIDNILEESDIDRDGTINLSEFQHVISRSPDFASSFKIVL
# Summary of the method: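 In this qHTS validation, the LOPAC set (up to 114 uM) was tested for blocking CIB1 binding to a fluorescein-tagged alphaIIb peptide, with FP detection at 480/540 nm.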
# [6] = biological target: Calcium and integrin-binding protein 1 (Homo sapiens) (UniProt Q99828); test: Primary qHTS for Identification of Calcium Integrin Binding Protein 1 (CIB1) Competitor (AID 1508620); also: potency is read from the fitted curve at half-maximal effect
# Summary of the method: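 Fluorescence polarization competition: GST-tagged CIB1 (1 uM final) preincubated with compound 15 min at room temperature, then FITC-labelled alphaIIb peptide (100 nM final) added. After 15 min at room temperature, polarization read at Ex 480/Em 540.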
# [7] = qHTS to identify inhibitors of the type 1 interferon - major histocompatibility complex class I in skeletal muscle: primary screen against the NCATS Mechanism Interrogation Plate v5.0 (MIPE) Libary (AID 1347411); also: nearly all actives have a fitted effect of over 65% in size; also: potency is read from the fitted curve at half-maximal effect
# Summary of the method: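 IFN-beta-driven (4 ng/ml) HLA-B-HiBit expression in CRISPR-tagged C25cl48 myoblasts; compounds 11-pt, 1:3, max 46 uM, 24 hr exposure; lytic NanoLuc complementation luminescence.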
# [8] = Primary qHTS for small molecule stabilizers of the endoplasmic reticulum resident proteome: Secreted ER Calcium Modulated Protein (SERCaMP) assay (AID 1508630)
# Summary of the method: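 The SH-SY5Y reporter protocol was run at 3 concentrations up to 38.3 uM (primary) or 11 concentrations (follow-up): 16 h compound, 100 nM thapsigargin for 4 h, then extracellular luciferase luminescence.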
# [9] = biological target: Protein phosphatase 1D (Homo sapiens) (UniProt O15297); test: RapidFire Mass Spectrometry qHTS Assay for Modulators of WT P53-Induced Phosphatase 1 (WIP1) (AID 1347424); also: series mostly up to about 63 µM
# Sequence of Protein phosphatase 1D (Homo sapiens) (O15297 whole entry, looked up): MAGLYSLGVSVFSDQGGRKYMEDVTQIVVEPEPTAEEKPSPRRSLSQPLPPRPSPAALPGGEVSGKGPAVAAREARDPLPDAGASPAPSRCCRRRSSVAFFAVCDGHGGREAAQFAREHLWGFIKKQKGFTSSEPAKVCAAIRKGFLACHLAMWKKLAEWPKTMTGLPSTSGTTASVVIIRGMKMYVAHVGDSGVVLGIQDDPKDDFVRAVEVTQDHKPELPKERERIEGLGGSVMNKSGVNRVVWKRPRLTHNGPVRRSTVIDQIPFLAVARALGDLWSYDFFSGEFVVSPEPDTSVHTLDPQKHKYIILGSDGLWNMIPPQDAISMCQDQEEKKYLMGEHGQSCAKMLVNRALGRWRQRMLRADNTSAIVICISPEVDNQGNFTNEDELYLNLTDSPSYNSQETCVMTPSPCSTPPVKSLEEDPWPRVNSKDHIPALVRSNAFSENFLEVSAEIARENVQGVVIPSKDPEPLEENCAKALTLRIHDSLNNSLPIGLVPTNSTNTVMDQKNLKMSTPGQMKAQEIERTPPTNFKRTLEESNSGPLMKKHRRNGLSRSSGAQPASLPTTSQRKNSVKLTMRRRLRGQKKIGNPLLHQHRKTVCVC
# Summary of the method: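 RapidFire MS readout of dephosphorylated VEPPL-S-QETFS product, with 1 uM isotope-labelled peptide standard. Reaction: 10 nM WIP1, 2 uM phosphopeptide substrate, 5 min, room temperature, after 1 h compound preincubation; stopped with 0.5% formic acid.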
# [10] = Counterscreen qHTS for small molecule stabilizers of the endoplasmic reticulum resident proteome: GLuc-NoTag assay (AID 1508627);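 also: SH-SY5Y cells given compound then 100 nM thapsigargin to empty ER calcium; series mostly up to about 76 µM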
# Summary of the method: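 Counterscreen line: SH-SY5Y-GLuc-NoTag. Seed, 5 h; compound, 19 h; thapsigargin 100 nM, 4 h; 37C/5% CO2. Readout: secreted GLuc luminescence, coelenterazine 0.07x final, no lysis.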
# [11] = biological target: Protein phosphatase 1D (Homo sapiens) (UniProt O15297); test: Rhodamine-PBP qHTS Assay for Modulators of WT P53-Induced Phosphatase 1 (WIP1) (AID 1347425)
# Summary of the method: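 Steps: enzyme with Rh-PBP sensor and compounds, room-temperature incubation of 1 hr, baseline read, addition of VEPPL-pS-QETFS (10 uM final), kinetic fluorescence reads at 525/598 nm. Activity equals final minus baseline signal.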
# [12] = qHTS to identify inhibitors of the type 1 interferon - major histocompatibility complex class I in skeletal muscle: primary screen against the NCATS Pharmaceutical Collection (AID 1347407);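 also: luminescence of HiBiT knocked into endogenous HLA-B as interferon-induced MHC class I level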
# Summary of the method: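 Immortalized human myoblasts (C25cl48) with HiBiT knocked into endogenous HLA-B*08:01 were stimulated with 4.0 ng/ml IFN-beta and treated with compounds ([…] top 46 uM) for 24 hrs at 37 C. HiBiT lytic luminescence read.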
# [13] = A High-Content qHTS Against Drug Library for the Identification of Small Molecules that Inhibit DYT1 Early Onset Primary Dystonia-Associated Cell Pathology (AID 1645839; calls by dose curve; also: series mostly up to about 46 µM)
# Summary of the method: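 Cells were seeded and left for 24 h, then dosed with compound alongside tetracycline induction of mutant EGFP-TorsinA. They were incubated for 48 h, fixed in 4% paraformaldehyde, permeabilized and imaged for mislocalization (%pathology) and cell count.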
smiles,measurement,setting,value
COc1cc(OC)c(/C=C2/C(=O)Nc3ccccc32)c(OC)c1,outcome,[1],inactive
same,Potency,[2],inactive
same,Potency,[3],inactive
same,Potency,[4],891 nM (active)
same,outcome,[5],inactive
COC(=O)C1=C(C)NC(C)=C(C(=O)OC)C1c1cccc(NC(=O)NCCCN2CCC(c3cccc(OC)c3)CC2)c1,outcome,[1],inactive
same,outcome,[5],inactive
same,Potency,[6],inactive
O=S(=O)(c1cccc2c(I)cccc12)N1CCCNCC1,outcome,[1],inactive
same,Potency,[7],inactive
same,Potency,[2],inactive
same,Potency,[3],inactive
same,outcome,[5],inactive
CCCCCCCCCCCCCCCCCC(=O)OC(CC(=O)O)C[N+](C)(C)C (configuration not stated),outcome,[1],inactive
same,Potency,[2],inactive
same,Potency,[3],inactive
same,Potency,[4],inactive
same,outcome,[5],inactive
same,Potency,[8],inactive
O=C(NOCC1CC1)c1cc(Br)c(F)c(F)c1Nc1ccc(I)cc1Cl,outcome,[1],inactive
same,outcome,[5],inactive
O=C1NC(=O)/C(=C/c2ccc(-c3ccc(F)cc3O)o2)S1,outcome,[1],inactive
same,Potency,[7],inactive
same,Potency,[2],inactive
same,Potency,[3],inactive
same,Potency,[4],inactive
same,outcome,[5],inactive
CC[C@@H](C)[C@H]1O[C@]2(CC[C@H]1C)C[C@@H]1C[C@@H](CC=C(C)[C@@H](O[C@H]3C[C@H](OC)[C@@H](O[C@H]4C[C@H](OC)[C@@H](O)[C@H](C)O4)[C@H](C)O3)[C@@H](C)C=CC=C3CO[C@@H]4[C@H](O)C(C)=C[C@@H](C(=O)O1)[C@]34O)O2,outcome,[1],inactive
same,Potency,[2],inactive
same,Potency,[3],inactive
same,Potency,[4],inactive
same,outcome,[5],inactive
same,Potency,[8],inactive
O=C1NC(=O)/C(=C/c2ccc3nccnc3c2)S1,outcome,[1],inactive
same,Potency,[7],inactive
same,Potency,[2],inactive
same,Potency,[3],inactive
same,Potency,[4],inactive
CN(C)c1ccc(C(=C2C=CC(=[N+](C)C)C=C2)c2ccccc2)cc1,Potency,[9],inactive
CCN(CC)CCCCNc1ncc2cc(-c3c(Cl)cccc3Cl)c(NC(=O)NC(C)(C)C)nc2n1,outcome,[1],inactive
same,outcome,[5],inactive
same,Potency,[6],inactive
CC[C@H]1OC(=O)[C@H](C)[C@@H](O[C@H]2C[C@@](C)(OC)[C@@H](O)[C@H](C)O2)[C@H](C)[C@@H](O[C@@H]2O[C@H](C)C[C@H](N(C)C)[C@H]2O)[C@](C)(O)C[C@@H](C)C(=O)[C@H](C)[C@@H](O)[C@]1(C)O,Potency,[7],inactive
COC1=C(OC)C(=O)c2ccccc2C1=O,outcome,[1],inactive
same,Potency,[3],50.1 µM (active)
same,Potency,[4],inactive
same,outcome,[5],inactive
O=C(Nc1ccccc1)c1cc([N+](=O)[O-])ccc1Cl,outcome,[1],inactive
same,Potency,[2],inactive
same,Potency,[3],inactive
same,outcome,[5],inactive
same,Potency,[10],inactive
N#C/C(=C\c1ccc(O)c(O)c1)C(=O)NCc1ccccc1,Potency,[7],inactive
same,Potency,[2],inactive
COc1ccc(-c2cc(=O)c3c(O)c(OC)c(OC)cc3o2)cc1O,outcome,[1],inactive
same,outcome,[5],inactive
S=c1[nH]c2ccccc2s1,Potency,[9],inactive
same,outcome,[11],inactive
same,Potency,[4],inactive
same,Potency,[6],inactive
same,Potency,[8],inactive
CCOC(=O)N1CCN(/[N+]([O-])=N/Oc2ccc([N+](=O)[O-])cc2[N+](=O)[O-])CC1,Potency,[7],20.8 µM (active)
same,Potency,[2],inactive
same,Potency,[3],inactive
same,Potency,[8],inactive
COC(=O)C1=C(C)NC(C)=C(C(=O)OCC(C)C)C1c1ccccc1[N+](=O)[O-] (configuration not stated),Potency,[9],inactive
same,outcome,[11],inactive
same,Potency,[4],inactive
same,Potency,[6],inactive
CCCC(=O)OC[C@@H](OC(=O)CCC)[C@@H](OC(=O)CCC)[C@H](Cn1c2nc(=O)[nH]c(=O)c-2nc2cc(C)c(C)cc21)OC(=O)CCC,Potency,[12],inactive
same,Potency,[6],2.82 µM (active)
CCCn1c(=O)c2[nH]c(-c3ccc(OCC(=O)NCCN)cc3)nc2n(CCC)c1=O,Potency,[2],inactive
same,Potency,[3],inactive
same,Potency,[4],inactive
same,Potency,[8],inactive
CCCCC1C(=O)N(c2ccccc2)N(c2ccc(O)cc2)C1=O (configuration not stated),Potency,[9],inactive
same,Potency,[4],inactive
same,Potency,[6],inactive
same,Potency,[8],inactive
COc1cc2nc(N3CCN(C(=O)OCc4ccccc4)C(C(=O)NC(C)(C)C)C3)nc(N)c2cc1OC (configuration not stated),Potency,[2],inactive
same,Potency,[3],inactive
same,Potency,[4],inactive
CCCCCCCCCCCCCCCCCCNC(=O)OCC(COP(=O)([O-])OCC[n+]1ccsc1)OC (configuration not stated),Potency,[2],inactive
same,Potency,[3],inactive
same,Potency,[4],inactive
same,Potency,[8],inactive
CN(C)c1nc(N)c(C(=O)N=C(N)N)nc1Cl,Potency,[2],inactive
same,Potency,[3],inactive
same,outcome,[5],inactive
COc1ccccc1N1CCN(CCN(C(=O)c2ccc(I)cc2)c2ccccn2)CC1,Potency,[2],inactive
same,Potency,[3],inactive
same,Potency,[4],inactive
C=CC(=O)c1ccc(CCCCCC)cc1,Potency,[2],inactive
same,Potency,[3],inactive
same,Potency,[4],inactive
same,Potency,[8],inactive
O=c1[nH]c2cc(Cl)c(Cl)cc2[nH]c1=O,Potency,[2],inactive
same,Potency,[3],inactive
same,Potency,[4],inactive
same,Potency,[8],inactive
COC(=O)C1=C(C)NC(C)=C(C(=O)OCC(C)=O)C1c1ccccc1[N+](=O)[O-] (configuration not stated),Potency,[9],inactive
same,outcome,[11],inactive
same,Potency,[4],inactive
same,Potency,[6],inactive
same,Potency,[13],inactive
N.N.O=C(O)C1(C(=O)O)CCC1.[Pt],Potency,[2],inactive
same,Potency,[3],inactive
same,Potency,[4],inactive
OC[C@H]1O[C@@H](n2cnc3c(Nc4ccccc4)ncnc32)[C@H](O)[C@@H]1O,Potency,[2],inactive
same,Potency,[3],inactive
same,Potency,[4],inactive
same,Potency,[8],inactive
CCCCCCCCCCCCCCCCCC(=O)NCC(COP(=O)([O-])OCC[N+](C)(C)C)OCC (configuration not stated),Potency,[2],inactive
same,Potency,[3],inactive
C[N+](C)(CCCCCC[N+](C)(C)CCCN1C(=O)c2cccc3cccc(c23)C1=O)CCCN1C(=O)c2cccc3cccc(c23)C1=O,Potency,[2],inactive
same,Potency,[3],1.41 µM (active)
same,Potency,[4],inactive
same,Potency,[8],inactive
CCCSc1ccc2nc(NC(=O)OC)[nH]c2c1,Potency,[9],inactive
same,outcome,[11],inactive
same,Potency,[6],inactive
same,Potency,[8],inactive

# — PubChem BioAssay (NCATS)
